Results filed as inconclusive are left out. Where a call stands in place of a potency, no number is given. Active and inactive are the calls of the source. The call rests on the fitted dose curve; in most records, active means well fitted cell-killing curve with a large enough effect; inconclusive means small, poorly fitted or top-dose-only effect; inactive means flat fitted curve, though single readings scatter.
Further: nearly all actives have a fitted effect of over 35% in size.
Potency means the concentration at half of the fitted maximal effect.

One assay in a line: Quantitative highthroughput screen to assess conditional lethalithy of P12 Ichikawa cells grown in RPMI1640 with dialyzed fetal bovine serum (RPMI+ds) (AID 1963880). Conditions: ATP luminescence, 48 h; Potency: P12-Ichikawa viability; series mostly up to 45.8 µM. A digest of the protocol:
(§1)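 Each medium arm—HPLM with 10% dialyzed FBS, or RPMI1640 with 5 mM glucose and 10% untreated or dialyzed FBS—was screened against an 11-point, 3-fold compound titration for 48 h at 37 °C, with CellTiter-Glo luminescence as endpoint.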
As for `CNC1[C@H](O)C(O[C@@H]2C(O)C(O[C@H]3O[C@H]([C@@H](C)NC)CC[C@H]3N)[C@@H](N)C[C@H]2N)OC[C@]1(C)O` (some centres undefined), the Potency result was “inactive”.
The same measure, in the same setting: as for `COc1ccc(CC2=NN3C([C@@H](CCc4ccccc4)[C@@H](C)O)=NC(C)C3C(=O)N2)cc1OC` (some centres undefined), the entry is “inactive”.
The same measure, in the same setting: as for `CCOC(=O)O[C@]1(C(=O)OCCl)CC[C@@H]2[C@H]3CCC4=CC(=O)C=C[C@]4(C)[C@@H]3[C@@H](O)C[C@@]21C`, the entry is “inactive”; as for `CC(C)=CCCC(C)=CCCC(C)=CCCC(C)=CCCC(C)=CCCC(C)=CCCC(C)=CCCC(C)=CCCC(C)=CCO`, “inactive”.
On the same count and under the same terms, the entry for `NC1CCC(Nc2nc(Nc3ccc(C(=O)N4CCCCC4)cc3)c3ncn(-c4cccc(F)c4)c3n2)CC1` (centres undefined) is “inactive”; for `CC=CC1=C(C(=O)O)N2C(=O)[C@H](NC(=O)[C@H](N)c3ccc(O)cc3)[C@@H]2SC1` it is 13.2 µM (active); for `COc1ccc2nc(S(=O)Cc3ncc(C)c(OC)c3C)[nH]c2c1` (centres undefined) it is “inactive”.
In the case of `CC1(C)[C@H](O[C@H]2O[C@H](C(=O)O)[C@@H](O)[C@H](O)[C@H]2O[C@@H]2O[C@H](C(=O)O)[C@@H](O)[C@H](O)[C@H]2O)CC[C@@]2(C)[C@H]1CC[C@]1(C)[C@H]2C(=O)C=C2[C@H]3C[C@@](C)(C(=O)O)CC[C@]3(C)CC[C@]21C`, the Potency entry was “inactive”.
The same measure, in the same setting: as for `COC(=O)[C@@H]1CC2=CC(=O)CC[C@]2(C)[C@@]23O[C@@H]2C[C@@]2(C)[C@H](CC[C@@]24CCC(=O)O4)[C@@H]13`, the entry is “inactive”; as for `CCOc1cc2ncc(C#N)c(Nc3ccc(F)c(Cl)c3)c2cc1NC(=O)C=CCN(C)C`, 5.26 µM (active).
Same read-out and setting: as for `O=C1C(CCC(O)c2ccc(F)cc2)C(c2ccc(O)cc2)N1c1ccc(F)cc1` (centres undefined), the entry is “inactive”.
The same measure, in the same setting: as for `CS(=O)(=O)c1ccc(C(=O)Nc2ccc(Cl)c(-c3ccccn3)c2)c(Cl)c1`, the entry is “inactive”; as for `O=c1c(-c2ccc(O)cc2)coc2cc(O[C@@H]3O[C@H](CO)[C@H](O)[C@H](O)[C@H]3O)ccc12`, “inactive”; as for `Nc1ccc(S(=O)(=O)Nc2ccnn2-c2ccccc2)cc1`, “inactive”.
Regarding `COc1ccc(CCC(=O)Nc2nc3ccc(Cl)cc3s2)cc1OC`, the Potency result is “inactive”.
The same measure, in the same setting: as for `CC(=Cc1ccccc1)C=C1SC(=S)N(CC(=O)O)C1=O`, the entry is “inactive”; as for `O=C1c2ccccc2-c2n[nH]c3cccc1c23`, 16.6 µM (active); as for `COc1cc(NC(=O)c2ccc(-c3ccc(Cl)cc3)o2)cc(OC)c1`, “inactive”.
On the same count and under the same terms, the entry for `CCN1CCCC1CNC(=O)c1cc(S(N)(=O)=O)ccc1OC` (centres undefined) is “inactive”; for `CC(C)c1ccc(Cn2ccc3c4c(N)nc(NC5CC5)nc4ccc32)cc1` it is 2.64 µM (active).

A further assay is described as follows: Quantitative highthroughput screen to assess conditional lethalithy of P12 Ichikawa cells grown in RPMI1640 with untreated serum (RPMI+s) (AID 1963881). Conditions: ATP luminescence, 48 h; Potency: viability; series mostly up to 45.8 µM. A digest of the protocol:
as §1
Take `O=c1n(CCCN2CCN(c3cccc(Cl)c3)CC2)nc2ccccn12`: the Potency entry is “inactive”.
Turning to `CC(C)OC(=O)C(C(=O)OC(C)C)=C1SC=CS1`, the Potency entry was “inactive”.
On the same count and under the same terms, the entry for `CNC(=O)c1cc(COc2nnc(Nc3ccc(Cl)cc3)c3ccoc23)ccn1` is “inactive”; for `Cc1cc(CS(=O)(=O)c2ccccc2)cc(OCc2ccc(CN3CCC[C@H]3CO)cc2)c1` it is 1.05 µM (active).
The same measure, in the same setting: the entry for `COc1ccc(Nc2nccc(NCCO)n2)cc1` is “inactive”; for `C[C@H]1Oc2cc(cnc2N)-c2c(nn(C)c2C#N)CN(C)C(=O)c2ccc(F)cc21` it is “inactive”; for `NC(=O)N1c2ccccc2CC(=O)c2ccccc21` it is “inactive”.
Regarding `Cc1cncc2cccc(S(=O)(=O)N3CCCN(C(=O)CN)C[C@@H]3C)c12`, the Potency is 6.62 µM (active).
Still for that read-out and setting: the entry for `COC1=C(OC)C(=O)C(CC=C(C)CCC=C(C)CCC=C(C)CCC=C(C)CCC=C(C)CCC=C(C)CCC=C(C)CCC=C(C)CCC=C(C)CCC=C(C)C)=C(C)C1=O` is “inactive”; for `CON=C(C(=O)N[C@@H]1C(=O)N2C(C(=O)O)=C(Cn3ccc(=N)n3CCO)CS[C@H]12)c1csc(N)n1` it is “inactive”.
Same read-out and setting: the entry for `COC(=O)C1=C(C)NC(C)=C(C(=O)OC(C)C)C1c1cccc2nonc12` (centres undefined) is “inactive”; for `Clc1cccc(-n2nnnc2NCc2ccccc2Oc2ccccn2)c1Cl` it is “inactive”; for `CC[C@H](CO)Nc1nc(NCc2ccccc2)c2ncn(C(C)C)c2n1` it is “inactive”.
Regarding `C1=CCOCc2cc(ccc2OCCN2CCCC2)Nc2nccc(n2)-c2cccc(c2)OCC1`, the Potency was 13.2 µM (active).
The same measure, in the same setting: as for `Fc1ccc(C(c2ccc(F)cc2)N2CCN(CC=Cc3ccccc3)CC2)cc1`, the entry is “inactive”; as for `CNC1[C@H](O)C(O[C@@H]2C(O)C(O[C@H]3O[C@H]([C@@H](C)NC)CC[C@H]3N)[C@@H](N)C[C@H]2N)OC[C@]1(C)O` (some centres undefined), “inactive”; as for `COc1ccc(CC2=NN3C([C@@H](CCc4ccccc4)[C@@H](C)O)=NC(C)C3C(=O)N2)cc1OC` (some centres undefined), “inactive”.
In the case of `CCOC(=O)O[C@]1(C(=O)OCCl)CC[C@@H]2[C@H]3CCC4=CC(=O)C=C[C@]4(C)[C@@H]3[C@@H](O)C[C@@]21C`, the Potency result is “inactive”.
The same measure, in the same setting: as for `CC(C)=CCCC(C)=CCCC(C)=CCCC(C)=CCCC(C)=CCCC(C)=CCCC(C)=CCCC(C)=CCCC(C)=CCO`, the entry is “inactive”; as for `NC1CCC(Nc2nc(Nc3ccc(C(=O)N4CCCCC4)cc3)c3ncn(-c4cccc(F)c4)c3n2)CC1` (centres undefined), “inactive”; as for `CC=CC1=C(C(=O)O)N2C(=O)[C@H](NC(=O)[C@H](N)c3ccc(O)cc3)[C@@H]2SC1`, 9.35 µM (active).
Same read-out and setting: the entry for `COc1ccc2nc(S(=O)Cc3ncc(C)c(OC)c3C)[nH]c2c1` (centres undefined) is “inactive”; for `CC1(C)[C@H](O[C@H]2O[C@H](C(=O)O)[C@@H](O)[C@H](O)[C@H]2O[C@@H]2O[C@H](C(=O)O)[C@@H](O)[C@H](O)[C@H]2O)CC[C@@]2(C)[C@H]1CC[C@]1(C)[C@H]2C(=O)C=C2[C@H]3C[C@@](C)(C(=O)O)CC[C@]3(C)CC[C@]21C` it is “inactive”; for `COC(=O)[C@@H]1CC2=CC(=O)CC[C@]2(C)[C@@]23O[C@@H]2C[C@@]2(C)[C@H](CC[C@@]24CCC(=O)O4)[C@@H]13` it is “inactive”.
Still for that read-out and setting: as for `CCOc1cc2ncc(C#N)c(Nc3ccc(F)c(Cl)c3)c2cc1NC(=O)C=CCN(C)C`, the figure is 5.26 µM (active); as for `O=C1C(CCC(O)c2ccc(F)cc2)C(c2ccc(O)cc2)N1c1ccc(F)cc1` (centres undefined), “inactive”; as for `CS(=O)(=O)c1ccc(C(=O)Nc2ccc(Cl)c(-c3ccccn3)c2)c(Cl)c1`, “inactive”.
Take `O=c1c(-c2ccc(O)cc2)coc2cc(O[C@@H]3O[C@H](CO)[C@H](O)[C@H](O)[C@H]3O)ccc12`: the Potency entry was “inactive”.
In the case of `Nc1ccc(S(=O)(=O)Nc2ccnn2-c2ccccc2)cc1`, the Potency entry is “inactive”.
Still for that read-out and setting: as for `COc1ccc(CCC(=O)Nc2nc3ccc(Cl)cc3s2)cc1OC`, the entry is “inactive”; as for `CC(=Cc1ccccc1)C=C1SC(=S)N(CC(=O)O)C1=O`, “inactive”; as for `O=C1c2ccccc2-c2n[nH]c3cccc1c23`, 16.6 µM (active).
Same read-out and setting: as for `COc1cc(NC(=O)c2ccc(-c3ccc(Cl)cc3)o2)cc(OC)c1`, the entry is “inactive”; as for `CC(C)c1ccc(Cn2ccc3c4c(N)nc(NC5CC5)nc4ccc32)cc1`, 4.69 µM (active).

The values above are taken from PubChem BioAssay (NCATS).
